# In all, about 300,000 compounds went through this assay and about 2,700 (0.9%) were called active.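 How the source made its calls: active means mean inhibition of at least 30% with at least half of replicates also reaching 30%; inconclusive means no clear call, values can overlap the other calls; inactive means the rest.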 The sample as a whole holds a higher share of actives than the screen did.
# Biological target: Golgi-associated PDZ and coiled-coil motif-containing protein (Homo sapiens) (UniProt Q9HD26)
# Test: untagged CAL PDZ binding inhibitors, primary screen, biochemical, fluorescence polarization, HTS (AID 602252);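 further: 0% = DMSO neutral control and 100% = excess unlabeled competitor peptide PRC23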
# Settings: purified CAL PDZ, TMR-peptide fluorescence polarization, 1 h; at 24.9 µM; stronger effect = higher value
row,Compound,inhibition
1,COc1cccc2c1C(=O)c1c(O)c3c(c(O)c1C2=O)CC(O)(C(C)=NNC(=O)c1ccc(Cl)c(Cl)c1)CC3OC1CC(N)C(O)C(C)O1 (stereo unspecified),-11.4% (inactive)
2,Cc1ccc(OCC(=O)Nc2ccc(C(=O)O)cc2NC(=O)COc2ccc(C)c(C)c2)cc1C,56.8% (active)
3,Cc1onc(-c2c(F)cccc2Cl)c1C(=O)OCC(=O)N1C(C)CCCC1C (stereo unspecified),-2.47% (inactive)
4,C=CCN1C=C(C(=O)c2ccccc2)C(=O)CC1,6.82% (inactive)
5,CCOC(=O)CSc1nnc(NC(=O)c2cccc(S(=O)(=O)N3CCCCC3)c2)s1,-0.488% (inactive)
6,Cc1cc(C)c(C#N)c(N2CCC(C(N)=O)CC2)n1,47.5% (active)
7,O=[N+]([O-])c1ccc(N/N=C/c2ccccc2)cc1,4.6% (inactive)
8,COc1cc(NC(=O)c2[nH]cnc2C(N)=O)cc(C(=O)Nc2cccc(C(F)(F)F)c2)c1,-1.42% (inactive)
9,Fc1ccccc1-c1cc2cc3c(cc2cn1)OCO3,-3.15% (inactive)
10,Cc1cc(S(=O)(=O)NCc2ccccn2)c(Cl)cc1Cl,-2.31% (inactive)
11,C=Cn1c(C(=O)O)ccc1-c1ccc(OC)cc1,37.7% (active)
12,CCCCN(C(=O)CSCc1ccc(C)cc1)c1c(N)n(Cc2ccccc2)c(=O)[nH]c1=O,-2.71% (inactive)
13,CCOC(=O)CNC(=O)/C=C/c1c(Cl)cccc1Cl,-4.11% (inactive)
14,O=C(Nc1ccc2ccccc2c1[N+](=O)[O-])c1ccccc1,0.89% (inactive)
15,COc1ccc2oc(N)nc2c1,-0.189% (inactive)
16,COC(=O)c1ccc(/C=C/c2c(-c3ccc(OC)cc3)sc3ccccc23)cc1,0.974% (inactive)
17,CSc1ccc(-c2c(C#N)c(N)nc3c2c(C)nn3-c2ccccc2)cc1,-0.521% (inactive)
18,COc1cc(N=Cc2c(O)c3ccccc3oc2=O)c(OC)cc1Cl,36.3% (active)
19,CCCCCCn1c(SCC(=O)c2ccccc2)nc2c1c(=O)[nH]c(=O)n2C,-0.797% (inactive)
20,C=CCC[C@@H](Cc1ccc(F)cc1)C(=O)OC[C@@H](C)NC(=O)[C@H](CC=C)CC(=O)N(CCO)Cc1ccccc1,3.24% (inactive)
21,Cc1cccc(OC(=O)c2sc3ncn(C)c(=O)c3c2C)c1,-1.6% (inactive)
22,O=C(Nc1ccc(Cl)cc1)N1CCc2[nH]c3ccccc3c2C1,-12.5% (inactive)

row,Compound,inhibition
1,CN(c1ccccc1)S(=O)(=O)c1ccc(NC(=O)COc2ccccc2)cc1,-1.05% (inactive)
2,CCN1CCN(C(=O)C2(NC(=O)Nc3cccc(F)c3)CCCCC2)CC1,-0.757% (inactive)
3,CC(C(=O)N1CCOCC1)N1c2cccc3cccc(c23)S1(=O)=O (stereo unspecified),0.599% (inactive)
4,COc1ccc2c(c1)C(=O)CC(c1ccccc1)O2 (stereo unspecified),16.3% (inactive)
5,NC(=S)N/N=C/c1ccc([N+](=O)[O-])cc1,1.65% (inactive)
6,NN=C(NN=Cc1ccccc1)c1ccccc1,-2.94% (inactive)
7,COc1ccc(S(=O)(=O)N2C[C@H]3CON(C)[C@H]3C[C@H]2c2cccc(Br)c2)cc1,-1.19% (inactive)
8,O=C(Nc1c(Br)cc2c(c1Br)Cc1cc([N+](=O)[O-])ccc1-2)C(Cl)Cl,-7.68% (inactive)
9,Cc1oc2nc(SCC(=O)Nc3ccc(S(N)(=O)=O)cc3)nc(NC(=O)c3ccccc3)c2c1C,30.6% (active)
10,COc1ccc(CCNC(=O)COc2cc(C)cc3oc(=O)c(C)c(C)c23)cc1OC,-1.33% (inactive)
11,CC(Oc1ccc2c(-c3ccccc3)cc(=O)oc2c1)C(=O)NC(Cc1c[nH]c2ccccc12)C(=O)O (stereo unspecified),1.66% (inactive)
12,CC(C)CNS(=O)(=O)c1ccc(CCC(=O)NCc2ccc(Cl)cc2)cc1,0.426% (inactive)
13,CC(C)OC(=O)c1ccc(NCc2cc(O)ccc2O)cc1Cl,0.191% (inactive)
14,COc1ccc(CNCCCn2cnc3c(OCc4ccccc4)ncnc32)cc1,-2.18% (inactive)
15,CCCCNC(=O)c1ccc(-n2c(=S)[nH]c3ccccc3c2=O)cc1,41.5% (active)
16,O=[N+]([O-])c1ccc(C=NN=Cc2ccc([N+](=O)[O-])cc2)cc1,76.3% (active)
17,Cc1ccc(CNC(=O)Cn2cnc3c(NCc4ccccc4)ncnc32)o1,-0.092% (inactive)
18,O=C(c1ccc(N2CCOCC2)c([N+](=O)[O-])c1)N1CCN(c2ccccc2F)CC1,-2.67% (inactive)
19,Cc1cc2c(cc1C)NC1(C[C@H]3CCC(=O)N4CC[C@@H](C1)[C@@H]34)C(=NC(C)(C)CC(C)(C)C)N2 (stereo partly specified),-3.52% (inactive)
20,Cc1ccc(CNC(=O)C(=O)c2cn(CC(=O)N3CCOCC3)c3ccccc23)cc1,-3.01% (inactive)
21,COc1cccc(NC(=O)c2ccccc2SC)c1,0.222% (inactive)
22,Cc1nc2c(c(C)nn2-c2ccccc2)c(C)c1C,45.7% (active)

row,Compound,inhibition
1,CCOc1ccc(NC(=O)CN(C)C(=O)CSc2ccccc2)cc1OCC,-0.51% (inactive)
2,Cc1ccc(S(=O)(=O)NC[C@H]2O[C@@H](n3cnc4c(N)ncnc43)[C@H](O)[C@@H]2O)s1,-0.852% (inactive)
3,O=C(Nc1cc(S(=O)(=O)Nc2ccc(Cl)cc2)ccc1O)c1ccc(F)cc1F,-2.45% (inactive)
4,COc1ccccc1C(=O)CSc1cccc[n+]1[O-],1.87% (inactive)
5,COc1ccc(Cl)cc1C=CC=Nc1ccc(S(N)(=O)=O)cc1,1.96% (inactive)
6,COc1cccc(CNC(=O)CCC2CCCN(Cc3ccc(OC(F)F)cc3)C2)c1 (stereo unspecified),7.33% (inactive)
7,CC(=O)c1ccc(OCC(O)CN2CCN(S(=O)(=O)c3cccc(Br)c3)CC2)cc1 (stereo unspecified),35% (active)
8,CCOC(=O)c1c(NC(=S)NC)sc2c1CCCC2,2.4% (inactive)
9,COc1ccc(CN2C(CC(=O)Nc3cccnc3)c3ccc(C(F)(F)F)cc3S2(=O)=O)cc1 (stereo unspecified),-6.01% (inactive)
10,O=C(/C=C/c1c(F)cccc1Cl)Nc1nn[nH]n1,133% (active)
11,CSc1ncccc1C(=O)NCC(c1ccco1)N1CCCCC1 (stereo unspecified),63.8% (active)
12,COC(=O)c1ccc(NC(=S)Nc2cccc(C)n2)cc1,52.8% (active)
13,Cc1ccc2[nH]cc(CCNC(=O)c3ccc([N+](=O)[O-])cc3)c2c1,-3.1% (inactive)
14,Cc1csc(SCC(=O)N(c2ccccc2)C(C)C)n1,-3.25% (inactive)
15,Cc1cnc(NC(=O)c2ccc(Cl)nc2)s1,5.61% (inactive)
16,COc1ccc2[nH]c3c(c2c1)CCN1C(=O)C(CC(=O)NCc2cccc(C(F)(F)F)c2)C[C@H](C(=O)N2CCOCC2)[C@@]31C (stereo partly specified),-2.83% (inactive)
17,CCCCC(=O)NC(c1ccc(OC)c(OC)c1)c1ccc2cccnc2c1O (stereo unspecified),-1.93% (inactive)
18,COc1cc(O)c2c(=O)c3c(O)c(O)ccc3oc2c1OC,-1.48% (inactive)
19,COc1cccc(/C=C2\SC(=N)N(c3ccc(F)cc3)C2=O)c1,161% (active)
20,O=C(O)c1ccc(NN=CC2=C(N3CCOCC3)/C(=C/c3ccccc3)CC2)cc1,-3.09% (inactive)
21,CCCCNc1c(-c2ccc(OC)c(Sc3ccc(OC)cc3)c2)nc2ccc(Cl)cn12,0.771% (inactive)
22,CS(=O)(=O)c1sc(C(=O)NC(=S)Nc2ccc(OC(F)(F)F)cc2)c2c1C=CCC2,106% (active)

row,Compound,inhibition
1,O=C1C(Cl)=C(Oc2ccccc2)C(=O)c2ccccc21,6.75% (inactive)
2,CC(=O)Nc1ccc(S(=O)(=O)NCCC(=O)N2CCN(c3ccccc3Cl)CC2)cc1,-2.76% (inactive)
3,CN(Cc1ccc(F)cc1)C(=O)COc1ccc2ccccc2c1,-2.25% (inactive)
4,COc1ccc(CC(=O)Nc2nc(-c3ccc(F)c(F)c3)cs2)cc1OC,-3.84% (inactive)
5,Cc1sc2ncnc(N3CCC(C(=O)Nc4ccc(F)cc4Cl)CC3)c2c1C,-2.24% (inactive)
6,COc1ccc2[nH]c3c(c2c1)CCN1C(=O)C(CC(=O)NCCc2ccccn2)C[C@H](C(=O)N2CCOCC2)[C@@]31C (stereo partly specified),-8.9% (inactive)
7,COCc1nnc(NC(=O)CS(=O)(=O)Cc2ccccc2)s1,-3.64% (inactive)
8,Cc1ccc(C(=O)N2CCCC(c3ccccc3)=N2)cc1,4.38% (inactive)
9,CC1CCCCC1NCC(=O)Nc1ccccc1C(=O)Nc1ccccc1 (stereo unspecified),-1.41% (inactive)
10,Cn1c(CCN2CCCC2)nc2cc(NS(=O)(=O)c3ccccc3)ccc21,-2.75% (inactive)
11,O=S(=O)(NCCc1ccccn1)c1cc(Cl)cc(Cl)c1O,-0.874% (inactive)
12,O=C(Cc1ccc(NC(=O)C2CCCN(C(=O)CCc3ccccc3)C2)cc1)Nc1ccc(C(=O)N2CCOCC2)cc1 (stereo unspecified),-8.09% (inactive)
13,CSc1ccccc1NC(=O)c1cc(Cl)sc1Cl,35% (active)
14,COc1ccc(CNCCCNCc2ccc(OC)c(OC)c2)cc1OC,2.4% (inactive)
15,FC(F)(F)Oc1ccc(NC(=S)NCc2ccccc2)cc1,2.02% (inactive)
16,CC(=O)Nc1ccc(NC(=S)NC(=O)c2ccc([N+](=O)[O-])c(C)c2)cc1,-0.773% (inactive)
17,COc1cc(C)ccc1OCC(=O)OCC(=O)c1ccc[nH]1,3.54% (inactive)
18,CCO[C@H]1OC(C(=O)N2CCCCCCC2)=C[C@@H](c2ccc(C(F)(F)F)cc2)[C@@H]1CCCO,-1.81% (inactive)
19,Cc1ccc(NC(=O)c2cccc(S(=O)(=O)N3CCCc4ccccc43)c2)nc1,44.8% (active)
20,CN1C(c2ccc(F)cc2)=CS/C1=C(/C#N)c1nnc2n1-c1ccccc1SC2,7.66% (inactive)
